Measurements: PubChem BioAssay (Tox21)
Inconclusive results are not listed. Activity calls are given as the source filed them. Unless noted, the call rests on the fitted dose curve; in most records, active means well fitted curve in the direction sought with a large enough effect in the repeat runs; inconclusive means weak or mixed curves; inactive means no such curve, though single readings can be large; an effect the other way counts as inactive or inconclusive.

Columns and labels:
[1] = qHTS assay to identify small molecule antagonists of the peroxisome proliferator-activated receptor gamma (PPARg) signaling pathway - cell viability counter screen (AID 743194); settings: PPARg-bla HEK293H viability, CellTiter-Glo luminescence, 17 h, co-treated with 50 nM rosiglitazone; series mostly up to 62.6 µM; further: nearly all actives have a fitted effect of over 55% in size
Outline: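 Cytotoxicity counter screen in PPARg-bla HEK293H cells, same wells as reporter assay. Compounds plus 50 nM rosiglitazone (final) for 17 h at 37 C, then viability read by CellTiter-Glo luminescence.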

[2] = qHTS assay for small molecule agonists of the antioxidant response element (ARE) signaling pathway (AID 743202; active means well fitted activation curve with a large enough effect in the signal ratio in the repeat runs, not every such curve was filed as active; the % refers to the signal ratio; further: potency means the concentration at half of the fitted maximal effect); settings: HepG2 ARE-bla reporter, beta-lactamase FRET, 16 h; series mostly up to 73.3 µM
Outline: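 HepG2 ARE-bla reporter line, 2,000 cells/well; 5 h preincubation 37 C/5% CO2; compound (DMSO) 16 h 37 C; B/G FRET substrate 2 h RT; fluorescence intensity.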

[3] = qHTS assay for small molecule agonists of the antioxidant response element (ARE) signaling pathway - cell viability counter screen (AID 743203; calls by dose curve; further: nearly all actives have a fitted effect of over 55% in size); settings: ARE-bla HepG2 viability, CellTiter-Glo luminescence, 16 h; series mostly up to 73.3 µM
Outline: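 Cytotoxicity was tested in parallel with the ARE reporter screen. ARE-bla HepG2 cells were exposed to compounds for 16 hrs, and viability was taken from CellTiter-Glo luminescence.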

[4] = qHTS assay to identify small molecule agonists of the peroxisome proliferator-activated receptor delta (PPARd) signaling pathway - cell viability counter screen (AID 743211); settings: PPARd-bla HEK293H viability, CellTiter-Glo luminescence, 17 h; series mostly up to 62.6 µM; further: nearly all actives have a fitted effect of over 55% in size
Outline: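 In the same wells used for beta-lactamase reporter measurement, cytotoxicity is scored by CellTiter-Glo. HEK293H PPARd-bla cells receive compound for 17 h at 37C following a 5 h settling period.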

[5] = molecular target: Peroxisome proliferator-activated receptor delta (Homo sapiens) (UniProt Q03181); assay: qHTS assay to identify small molecule agonists of the peroxisome proliferator-activated receptor delta (PPARd) signaling pathway (AID 743212; calls by dose curve); settings: HEK293H PPARd-UAS-bla, beta-lactamase FRET ratio, 17 h; series mostly up to 62.6 µM
Outline: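 Read-out: beta-lactamase FRET fluorescence after 2 h room-temperature incubation with LiveBLAzer B/G substrate. Cells were HEK293H carrying a UAS-bla reporter for PPARd, treated at 37 C with DMSO-dissolved compounds.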

[6] = qHTS assay to identify small molecule antagonists of the peroxisome proliferator-activated receptor delta (PPARd) signaling pathway - cell viability counter screen (AID 743213); settings: PPARd-bla HEK293H viability, CellTiter-Glo luminescence, 17 h; series mostly up to 62 µM; further: nearly all actives have a fitted effect of over 50% in size
Outline: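 Agonist-stimulated (L165041, 300 nM final) HEK293H PPARd UAS-bla cells are exposed to compounds for 17 h at 37 C, and ATP-based luminescence (CellTiter-Glo) from the same wells reports cytotoxicity.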

[7] = qHTS assay to identify small molecule agonists of the farnesoid-X-receptor (FXR) signaling pathway - cell viability counter screen (AID 743218); settings: FXR-bla HEK293T viability, CellTiter-Glo luminescence, 16 h; series mostly up to 62.6 µM; further: nearly all actives have a fitted effect of over 45% in size
Outline: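 Cells were seeded, left 5 h at 37 C and 5% CO2, then dosed with compound in DMSO for 16 h. After the beta-lactamase FRET read, CellTiter-Glo was added and luminescence measured 30 min later.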

[8] = qHTS assay to identify small molecule antagonists of the farnesoid-X-receptor (FXR) signaling pathway - cell viability counter screen (AID 743221; active means well fitted cell-killing curve with a large enough effect in the repeat runs, not every such curve was filed as active; further: nearly all actives have a fitted effect of over 50% in size); settings: FXR-bla HEK293T viability, CellTiter-Glo luminescence, 16 h; series mostly up to 62.6 µM
Outline: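 Here viability was scored by luminescence after CellTiter-Glo addition to wells already read for beta-lactamase. Prior treatment: compound plus CDCA (50 uM final), 16 h, 37 C, HEK 293T FXR-bla cells.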

[9] = molecular target: Vitamin D3 receptor (Homo sapiens) (UniProt P11473); assay: qHTS assay to identify small molecule agonists of the vitamin D receptor (VDR) signaling pathway (AID 743222; calls by dose curve); settings: HEK293T VDR-UAS-bla, beta-lactamase FRET ratio, 16 h; series mostly up to 63.5 µM
Outline: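 Cells carrying a VDR-driven beta-lactamase reporter are seeded at 2,000 per well and rested 4 h. Compounds in DMSO are added for 16 h at 37C, and FRET substrate fluorescence is measured after 2 h at room temperature.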

[10] = molecular target: Vitamin D3 receptor (Homo sapiens) (UniProt P11473); assay: qHTS assay to identify small molecule antagonists of the vitamin D receptor (VDR) signaling pathway (AID 743223; active means well fitted inhibition curve with a large enough effect in the signal ratio in the repeat runs, not every such curve was filed as active; the % refers to the signal ratio); settings: VDR-UAS-bla HEK293T, beta-lactamase FRET ratio, 16 h; series mostly up to 61 µM
Outline: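 Inhibition of agonist-driven VDR signalling is scored in VDR-bla cells: 3 nM final 1alpha,25-dihydroxyvitamin D3 plus compound, 16 h at 37C, then beta-lactamase detection by FRET substrate fluorescence after 2 h.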

[11] = qHTS assay to identify small molecule agonists of the vitamin D receptor (VDR) signaling pathway - cell viability counter screen (AID 743224); settings: VDR-bla HEK293T viability, CellTiter-Glo luminescence, 16 h; series mostly up to 62.6 µM; further: nearly all actives have a fitted effect of over 50% in size
Outline: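 Cells: VDR-bla, 2,000/well, settled 4 h. Treatment: compounds in DMSO, 16 h, 37C/5% CO2. Readout: CellTiter-Glo luminescence after 30 min RT.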

[12] = qHTS assay to identify small molecule that activate the aryl hydrocarbon receptor (AhR) signaling pathway - cell viability counter screen (AID 743086); settings: HepG2-AhR-luc viability, CellTiter-Fluor, 24 h; series mostly up to 70.3 µM;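 further: HepG2 liver cells carrying the AhR DRE luciferase reporter; nearly all actives have a fitted effect of over 45% in size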
Outline: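 HepG2-AhR-luc (HG2L7.5c1) cells, 4000/well, treated 24 h at 37 C with compound; viability measured as CellTiter-Fluor fluorescence after 30 min in the same wells as the luciferase read.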

[13] = molecular target: Peroxisome proliferator-activated receptor gamma (Homo sapiens) (UniProt P37231); assay: qHTS assay to identify small molecule agonists of the peroxisome proliferator-activated receptor gamma (PPARg) signaling pathway (AID 743094; active means well fitted activation curve with a large enough effect in the signal ratio in the repeat runs, not every such curve was filed as active; the % refers to the signal ratio); settings: HEK293H PPARg-UAS-bla, beta-lactamase FRET ratio, 17 h; series mostly up to 57 µM
Outline: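 Cells from the PPARg UAS-bla HEK293H line are plated and incubated 5 h at 37C. Compounds in DMSO are pinned in and left 17 h at 37C. LiveBLAzer B/G substrate is then added for 1 h at room temperature before fluorescence is measured.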

[14] = molecular target: Bile acid receptor (Homo sapiens) (UniProt Q96RI1); assay: qHTS assay to identify small molecule antagonists of the farnesoid-X-receptor (FXR) signaling pathway (AID 743217; active means well fitted inhibition curve with a large enough effect in the signal ratio in the repeat runs, not every such curve was filed as active; the % refers to the signal ratio); settings: HEK293T FXR-UAS-bla, beta-lactamase ratio, CDCA-stimulated, 16 h; series mostly up to 62.6 µM
Outline: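 Cells carrying a UAS-driven beta-lactamase reporter (GeneBLAzer FXR-UAS-bla HEK 293T) were plated and rested 5 h at 37 °C. Compounds in DMSO were added alongside chenodeoxycholic acid agonist at 50 uM final and left 16 h at 37 °C before FRET substrate readout.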

[15] = molecular target: Bile acid receptor (Homo sapiens) (UniProt Q96RI1); assay: qHTS assay to identify small molecule agonists of the farnesoid-X-receptor (FXR) signaling pathway (AID 743220; active means well fitted activation curve with a large enough effect in the signal ratio in the repeat runs, not every such curve was filed as active; the % refers to the signal ratio); settings: HEK293T FXR-UAS-bla, beta-lactamase FRET ratio, 16 h; series mostly up to 62.6 µM
Outline: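 FXR-UAS-bla HEK 293T cells carrying a UAS-driven beta-lactamase reporter were plated for 5 h at 37C/5% CO2, then exposed to DMSO-dissolved Tox21 10K compounds for 16 h at 37C. A LiveBLAzer B/G FRET substrate was loaded for 2 h at room temperature before fluorescence reading.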

[16] = molecular target: Peroxisome proliferator-activated receptor gamma (Homo sapiens) (UniProt P37231); assay: qHTS assay to identify small molecule antagonists of the peroxisome proliferator-activated receptor gamma (PPARg) signaling pathway (AID 743191; calls by dose curve; further: nearly all actives have a fitted effect of over 30% in size); settings: HEK293H PPARg-UAS-bla, beta-lactamase ratio, antagonist, 17 h; series mostly up to 62.6 µM
Outline: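 GeneBLAzer PPARg UAS-bla HEK293H cells, 5 h post-plating, exposed to compounds 17 h at 37C. LiveBLAzer B/G FRET substrate added for 1 h at room temperature; beta-lactamase reporter read by fluorescence intensity.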

[17] = qHTS assay for small molecule activators of the heat shock response signaling pathway - cell viability counter screen (AID 743209); settings: HSE-bla HeLa viability, CellTiter-Glo luminescence, 5 h; series mostly up to 62.6 µM; further: nearly all actives have a fitted effect of over 50% in size
Outline: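 Cytotoxicity counter screen run in parallel with the HSE beta-lactamase reporter, using the same wells. HeLa HSE-bla cells received compound for 5 h at 37 C; ATP-based CellTiter-Glo luminescence was measured after 30 min at room temperature.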

[18] = qHTS assay for small molecule activators of the heat shock response signaling pathway (AID 743210; active means well fitted activation curve with a large enough effect in the signal ratio in the repeat runs, with a control signal flat, not every such curve was filed as active; the % refers to the signal ratio;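 further: HeLa cells with beta-lactamase reporter driven by heat shock elements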); settings: HeLa HSE-bla reporter, beta-lactamase ratio, 5 h; series mostly up to 62.6 µM
Outline: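 Beta-lactamase reporter read-out: FRET substrate fluorescence after 2.5 h at RT, following 5 h compound treatment at 37 C of HeLa cells carrying HSE-driven bla reporter; quantitative HTS format.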

[19] = molecular target: Peroxisome proliferator-activated receptor delta (Homo sapiens) (UniProt Q03181); assay: qHTS assay to identify small molecule antagonists of the peroxisome proliferator-activated receptor delta (PPARd) signaling pathway (AID 743215; active means well fitted inhibition curve with a large enough effect in the signal ratio in the repeat runs, not every such curve was filed as active; the % refers to the signal ratio); settings: HEK293H PPARd-UAS-bla, beta-lactamase FRET ratio, antagonist, 17 h; series mostly up to 62 µM
Outline: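 Cells: HEK293H with a UAS-driven beta-lactamase reporter responsive to PPARd. Compounds were co-added with L165041 (300 nM, final) and incubated 17 h at 37 C before a 2 h room-temperature FRET substrate step and fluorescence reading.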

Measured: Potency

Sequence of Peroxisome proliferator-activated receptor delta (Homo sapiens) (Q03181 whole entry, looked up): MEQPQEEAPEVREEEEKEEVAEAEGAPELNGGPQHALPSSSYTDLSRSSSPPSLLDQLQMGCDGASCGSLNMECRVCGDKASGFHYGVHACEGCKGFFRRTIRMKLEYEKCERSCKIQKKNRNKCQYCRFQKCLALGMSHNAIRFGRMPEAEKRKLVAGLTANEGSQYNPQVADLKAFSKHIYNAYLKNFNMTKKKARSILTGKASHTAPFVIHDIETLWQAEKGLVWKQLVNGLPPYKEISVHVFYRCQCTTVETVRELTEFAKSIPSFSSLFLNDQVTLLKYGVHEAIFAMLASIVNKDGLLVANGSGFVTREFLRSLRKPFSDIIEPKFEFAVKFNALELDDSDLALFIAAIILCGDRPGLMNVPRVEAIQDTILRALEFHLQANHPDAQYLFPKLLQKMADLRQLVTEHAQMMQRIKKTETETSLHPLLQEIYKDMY
Sequence of Vitamin D3 receptor (Homo sapiens) (P11473 whole entry, looked up): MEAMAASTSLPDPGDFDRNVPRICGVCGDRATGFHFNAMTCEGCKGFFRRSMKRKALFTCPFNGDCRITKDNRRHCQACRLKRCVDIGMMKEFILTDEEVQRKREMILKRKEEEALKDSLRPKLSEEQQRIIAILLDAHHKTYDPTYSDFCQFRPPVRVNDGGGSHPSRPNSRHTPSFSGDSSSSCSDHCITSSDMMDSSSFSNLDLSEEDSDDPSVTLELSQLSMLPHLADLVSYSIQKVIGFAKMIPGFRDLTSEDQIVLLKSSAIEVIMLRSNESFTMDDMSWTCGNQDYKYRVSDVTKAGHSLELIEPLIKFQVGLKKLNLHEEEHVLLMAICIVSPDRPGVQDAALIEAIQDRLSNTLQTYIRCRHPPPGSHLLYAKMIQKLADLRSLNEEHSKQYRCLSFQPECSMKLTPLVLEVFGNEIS
Sequence of Bile acid receptor (Homo sapiens) (Q96RI1 whole entry, looked up): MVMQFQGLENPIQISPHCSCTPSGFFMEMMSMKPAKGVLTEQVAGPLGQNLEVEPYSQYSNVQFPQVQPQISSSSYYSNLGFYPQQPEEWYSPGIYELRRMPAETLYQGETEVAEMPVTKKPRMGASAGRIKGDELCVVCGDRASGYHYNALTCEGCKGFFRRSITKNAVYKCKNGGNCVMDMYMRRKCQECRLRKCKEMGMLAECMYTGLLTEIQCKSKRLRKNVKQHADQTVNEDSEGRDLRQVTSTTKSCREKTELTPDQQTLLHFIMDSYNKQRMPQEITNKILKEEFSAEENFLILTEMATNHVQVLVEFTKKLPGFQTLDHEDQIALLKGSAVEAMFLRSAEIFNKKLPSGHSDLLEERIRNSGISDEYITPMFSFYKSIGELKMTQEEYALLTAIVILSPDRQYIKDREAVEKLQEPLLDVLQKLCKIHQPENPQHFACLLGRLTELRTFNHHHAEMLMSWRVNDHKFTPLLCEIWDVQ
Sequence of Peroxisome proliferator-activated receptor gamma (Homo sapiens) (P37231 whole entry, looked up): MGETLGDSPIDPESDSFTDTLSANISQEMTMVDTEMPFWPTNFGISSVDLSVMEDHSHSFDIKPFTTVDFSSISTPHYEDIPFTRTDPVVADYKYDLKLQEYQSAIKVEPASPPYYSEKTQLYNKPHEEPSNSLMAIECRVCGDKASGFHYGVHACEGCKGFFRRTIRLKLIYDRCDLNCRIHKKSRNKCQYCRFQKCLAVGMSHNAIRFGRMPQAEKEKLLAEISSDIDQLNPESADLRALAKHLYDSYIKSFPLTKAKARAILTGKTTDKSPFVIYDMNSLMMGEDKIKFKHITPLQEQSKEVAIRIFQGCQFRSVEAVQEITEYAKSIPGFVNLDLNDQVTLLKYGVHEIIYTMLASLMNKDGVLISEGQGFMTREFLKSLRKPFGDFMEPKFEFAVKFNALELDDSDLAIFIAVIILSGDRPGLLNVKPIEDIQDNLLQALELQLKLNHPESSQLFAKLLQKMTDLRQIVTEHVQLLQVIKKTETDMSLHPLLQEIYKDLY

CC(=O)OCC(=O)[C@@]1(O)CC[C@H]2[C@@H]3CCC4=CC(=O)C=C[C@]4(C)[C@H]3[C@@H](O)C[C@@]21C
not listed: [12] | [13] | [14] | [15] | [16] | [17] | [18] | [19]
inactive: all other assays above

Nc1nc(Cl)cc(Cl)n1
not listed: [2] | [4] | [5] | [10] | [16] | [17] | [18] | [19]
inactive: all other assays above

CC(=O)c1ccc(O)c(C(N)=O)c1
not listed: [7] | [10] | [11] | [12] | [13]
inactive: all other assays above

O=C1CCCc2c(O)cccc21
not listed: [2] | [5] | [12] | [13] | [19]
inactive: all other assays above

Cc1cc2c(cc1CC(=O)c1sccc1S(=O)(=O)Nc1onc(C)c1Cl)OCO2
inactive: [1] | [3] | [17] | [18] | [4] | [5] | [7] | [8] | [10] | [11]

COC(=O)c1ccc(NC(C)=O)cc1OC
not listed: [8] | [9] | [10] | [12] | [13] | [17] | [19]
inactive: all other assays above

CCN1CCN(C(=O)N[C@@H](C(=O)N[C@@H]2C(=O)N3C(C(=O)O)=C(CSc4nnnn4C)CS[C@H]23)c2ccc(O)cc2)C(=O)C1=O
not listed: [2] | [6] | [9] | [10] | [11] | [14] | [15] | [17]
inactive: all other assays above

NNC(=O)CCCCC(=O)NN
not listed: [2] | [7] | [12] | [17] | [19]
inactive: all other assays above

CCOC(=O)c1ccc(N(C)C)cc1
inactive: [13] | [1] | [3] | [17] | [5] | [6] | [19] | [9] | [10] | [11]

CC(=O)O[C@@H]1CC2C3CCc4cc(OC(=O)c5ccccc5)ccc4C3CCC2(C)[C@H]1OC(C)=O (stereo not given in full)
not listed: [5] | [12] | [13] | [16] | [19]
inactive: all other assays above

C[C@]12C=CC(=O)C=C1[C@@H](F)C[C@@H]1[C@@H]2[C@@H](O)C[C@@]2(C)[C@H]1CC[C@]2(O)C(=O)CO
not listed: [1] | [4] | [6] | [14] | [15] | [17]
inactive: all other assays above

COc1ccccc1N1CCN(CC(O)COc2cc(OC)c(OC)c(OC)c2)CC1 (stereo not given)
inactive: [16] | [1] | [3] | [17] | [18] | [4] | [5] | [7] | [11]

CCOC(=O)CN1CCCC1=O
inactive: [1] | [3] | [18] | [4] | [6] | [19] | [8] | [9] | [10] | [11]

Cc1nnc(C(=O)NC(C)(C)c2nc(C(=O)NCc3ccc(F)cc3)c(O)c(=O)n2C)o1
inactive: [12] | [1] | [3] | [18] | [5] | [7] | [8] | [9] | [10] | [11]

Clc1ccc2c(c1)Nc1ccccc1S2
active: [2] 29.8 µM
not listed: [9] | [12] | [13] | [14] | [15] | [16] | [17]
inactive: all other assays above

CC(C)(O)c1ccc(C(C)(C)O)cc1
not listed: [1] | [5] | [10] | [14] | [15] | [17] | [19]
inactive: all other assays above

CCCCc1ccc(Cl)cc1
not listed: [2] | [4] | [6] | [10] | [17]
inactive: all other assays above

CC(=O)/C=C/C=C1/C2CCC(C2)C1(C)C (stereo not given)
not listed: [2] | [5] | [12] | [13] | [17] | [19]
inactive: all other assays above

CCCc1ncc(C(=O)O)s1
not listed: [4] | [12] | [13]
inactive: all other assays above
